High-throughput results deposited in PubChem by The Scripps Research Institute Molecular Screening Center.
NOD2 RIPK2 PPI: blocks binding of human NOD2 to RIPK2 | O43353 | CHO BLA complementation NOD2-RIPK2, CCF4 ratio | inhibition, % at 4.98 µM | 0.38% of 360,000 active | AID 624267; in the data active = inhibition above about 21%
TLR4 MyD88 comp: blocks binding of human TLR4 to MyD88. inhibition, % at 8.4 µM. 0.18% of 200,000 active. O00206+Q99836. HeLa CL3-4 TLR4/MyD88 BLA complementation, FRET ratio; in the data active = inhibition above about 25%
ABHD5 PLIN5 PPI: inhibitors of human ABHD5-perilipin-5 interaction | Q00G26+Q8WTS1 | Split G. princeps luciferase complementation, luminescence, 4 h | inhibition, % at 4 µM | 0.78% of 360,000 active | AID 602281;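 active = inhibition above the mean inhibition across every tested compound plus 3 SD, cut at about 22% in these data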
rCAG RNA binder: r(CAG) repeat RNA binding; 1.3% of 370,000 active; AID 651821; TO-PRO-1 dye displacement fluorescence; inhibition, % at 3 µM;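 active = inhibition above the plate cutoff, the mean of all test compounds on that plate plus 3 SD, cut at about 35% in these data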;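 note: higher means more dye released from RNA so lower well fluorescence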
PRMT1 FP inh: inhibitors of human PRMT1; inhibition, % at 2.79 µM; recombinant PRMT1, activity-based probe fluorescence polarization; 1.3% of 370,000 active; AID 652257; Q99873;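 active = inhibition above about 21% made by adding two undisclosed values, limit read from the data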
TLR9-MyD88 block: inhibitors of human TLR9-MyD88 binding; Q9NR96+Q99836; CHO BLA complementation TLR9-MyD88, CCF4 FRET ratio; inhibition, % at 4.98 µM; 0.21% of 340,000 active; AID 504734;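 active = inhibition above the mean over all tested compounds plus 3 SD, cut at about 21% in these data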
rCAG binder conf: r(CAG) RNA repeat binding, confirmation. shares compounds with rCAG RNA binder. TO-PRO-1 dye displacement fluorescence. inhibition, % at 3 µM. 70% of 4,300 active;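 active = inhibition above a per-plate cutoff, the mean inhibition of sample wells plus 3 SD, cut at about 35% in these data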;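 note: loss of TO-PRO-1 fluorescence as compound displaces dye from 1x1 AA loop RNA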
dCAG dye counter: disrupts DNA CAG TO-PRO-1 complex, flagging rCAG hits; d(CAG) DNA oligo TO-PRO-1 dye displacement, fluorescence; 94% of 4,300 active; inhibition, % at 3 µM; AID 652068; shares compounds with rCAG RNA binder;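 active = inhibition above its plate's cutoff, the mean test-well inhibition plus 3 SD, cut at about 4.8% in these data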;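 note: hits displace the dye from DNA and so lower well fluorescence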
dCAG dye DR: disrupts DNA CAG TO-PRO-1 complex in dose response. shares compounds with rCAG RNA binder. DNA CAG/GTC duplex TO-PRO-1 dye displacement fluorescence. IC50, µM. 20% of 250 active. AID 686960; in the data active = IC50 below about 10 µM
Large screens that a line does not name were inactive (follow-up assays come after a bar, where shown). Sampled rows, rich in hits. Any-hit rate of the full collection: about 3.3%.

O=C(Cn1nnc(-c2cccc(C(F)(F)F)c2)n1)NNS(=O)(=O)c1cccc(C(F)(F)F)c1	rCAG RNA binder 53.7 (no result: TLR4 MyD88 comp) | rCAG binder conf 37.6 | dCAG dye counter 10.2
COc1cc(OC)cc(-n2nnnc2SCC(=O)N2CCCC2)c1	none
O=C(NCCN1CCN(Cc2ccccc2)CC1)C1c2ccccc2C(=O)N2CCc3ccccc3C12 (centres undefined)	none
CCOC(=O)c1ccc(NC(=O)CSCCC(=O)O)cc1	none
Cc1cc(OCc2nn[nH]n2)c2c(C)c(Cc3ccccc3)c(=O)oc2c1	rCAG RNA binder 50 | rCAG binder conf 50 | dCAG dye counter 13
Cc1cc(C)c2cc(C)c(SCC(=O)NCc3ccco3)nc2c1	none
O=C(O)c1ccc(COc2ccccc2/C=C2/NC(=O)N(c3cccc(Cl)c3)C2=O)cc1	none
COc1cccc(C(C)(O)c2nc(-c3cccc4cccnc34)cs2)c1 (centres undefined)	none (no result: TLR4 MyD88 comp, TLR9-MyD88 block)
CCOC(=O)Cc1csc(NS(=O)(=O)c2ccc3c4c(cccc24)C(=O)N3CC)n1	rCAG RNA binder 56 | rCAG binder conf 47 | dCAG dye counter 13
O=C1N=c2ccccc2=C1c1sc(=S)n(NC(=O)c2ccccc2)c1O	rCAG RNA binder 60.6 (no result: TLR4 MyD88 comp) | rCAG binder conf 40.6 | dCAG dye counter 19.7
O=C(O)c1ccccc1-c1ccccc1C(=O)Nc1ccc2c(c1)[nH]c(=O)c1ccccc12	rCAG RNA binder 68 (no result: TLR4 MyD88 comp) | rCAG binder conf 62 | dCAG dye counter 27
CCOC(=O)c1c(-c2ccc(C)o2)csc1NC(=S)NC(=O)c1cccs1	none
O=C(NCCCn1ccnc1)Nc1ccc2c(c1)OCO2	none (no result: TLR4 MyD88 comp)
Cc1ccc(S(=O)(=O)NC(=O)C2(C)CCN2C(=O)C2(c3ccc(Cl)cc3)CCC2)cc1 (centres undefined)	rCAG RNA binder 42 (no result: TLR4 MyD88 comp, TLR9-MyD88 block) | rCAG binder conf 39 | dCAG dye counter 10.0
CCOc1cc(/C=C2/C(=O)NN(c3cccc(Cl)c3)C2=O)ccc1O	rCAG RNA binder 46 (no result: TLR4 MyD88 comp) | rCAG binder conf inactive | dCAG dye counter 7.5
CC(=O)Nc1ccc(-c2nc3cc(Cl)ccc3o2)cc1	none (no result: TLR4 MyD88 comp)
Cc1ccc(S(=O)(=O)N(CC(=O)Nc2ccccc2C(=O)O)c2ccccc2)cc1	rCAG RNA binder 41 | rCAG binder conf inactive | dCAG dye counter 8.4
CC(C)(C)c1ccc(NC(=O)COC(=O)c2ccc(NS(=O)(=O)c3ccc(F)c(F)c3)cc2)cc1	rCAG RNA binder 70 | rCAG binder conf 67 | dCAG dye counter 24
Cc1noc(C)c1-c1ccc(C(=O)Nc2cccc(C(F)(F)F)c2)c2occc12	none (no result: TLR4 MyD88 comp, TLR9-MyD88 block)
COc1cccc(/C=C2/C(=O)NN(c3ccc(C)c(C)c3)C2=O)c1	rCAG RNA binder 72 (no result: TLR4 MyD88 comp) | rCAG binder conf inactive | dCAG dye counter 9.5
CC1(C)CC(=O)C(CC(=O)Nc2ccc(S(N)(=O)=O)cc2)=C(O)C1	none
CCOc1ccc(C2C3=C(CCCC3=O)Nc3ccc4ncccc4c32)cc1 (centres undefined)	none (no result: TLR4 MyD88 comp)
O=C(O)Cc1sc(Nc2ccc(Cl)cc2)nc1-c1cccs1	rCAG RNA binder 58 (no result: NOD2 RIPK2 PPI, ABHD5 PLIN5 PPI, TLR9-MyD88 block) | rCAG binder conf 54 | dCAG dye counter 29 | dCAG dye DR 6
COCCCN1C(=O)C(CC(=O)NCC2CCCCC2)CC(C(=O)N2CCOCC2)=C1C (centres undefined)	none (no result: TLR4 MyD88 comp)
CC1(C(=O)NC2CCN(Cc3ccccc3)CC2)CCN1Cc1cc2ccccc2o1 (centres undefined)	none (no result: TLR4 MyD88 comp, TLR9-MyD88 block)
CS(=O)(=O)c1ccc(Sc2nc3ccccc3[nH]2)c([N+](=O)[O-])c1	none
COC(=O)C1=C(O)/C(=C\c2ccc(CNC(=O)C(=O)Nc3ccc(C)cc3)o2)N=C1C	none
O=C1NC(CCO)C(=O)NC1CCO (centres undefined)	none (no result: TLR4 MyD88 comp)
COC(=O)[C@@]12CCCCN1[C@H](c1ccc(-c3cccc(Cl)c3)c(OC)c1)[C@H]1C(=O)N(C)C(=O)[C@H]12	none (no result: TLR4 MyD88 comp)
Cc1cccc2sc(NNC(=O)c3cc(-c4cccs4)nc4ccccc34)nc12	rCAG RNA binder 38 | rCAG binder conf 36 | dCAG dye counter 16
Cn1cccc1/C=C1\SC(=S)N(NC(=O)c2ccccc2O)C1=O	none (no result: TLR4 MyD88 comp)
Cc1ccc(N=C2S/C(=C\c3cn(CC(=O)O)c4ccccc34)C(=O)N2C)cc1	rCAG RNA binder 77 | rCAG binder conf 76 | dCAG dye counter 36
NC(=O)c1ccsc1NC(=O)CSc1nncs1	none (no result: TLR4 MyD88 comp)
COc1ccccc1NC(=O)CCCCC(=O)Nc1ccccc1OC	none (no result: TLR4 MyD88 comp)
COC(=O)[C@]12CCCCC=C1N(Cc1ccc(Cl)cc1Cl)C(=O)[C@H](CC(=O)N1CCSCC1)C2	none (no result: TLR4 MyD88 comp, TLR9-MyD88 block)
O=C(O)c1cc(S(=O)(=O)N(Cc2ccccc2)c2ccccc2Cl)ccc1Cl	none (no result: TLR4 MyD88 comp)
Cc1cc(N2C(=O)C(O)=C(C(=O)c3cc4ccccc4o3)C2c2ccc(OC(C)C)cc2)no1 (centres undefined)	none (no result: TLR4 MyD88 comp)
O=C(O)c1cccc(N/N=C/c2cn(-c3ccccc3)nc2-c2cccs2)c1	rCAG RNA binder 48 | rCAG binder conf 76 | dCAG dye counter 37
Cc1noc(NS(=O)(=O)c2ccc(NC(=O)c3ccc(OC(C)C)cc3)cc2)c1C	rCAG RNA binder 44 | rCAG binder conf inactive | dCAG dye counter inactive
O=C1S/C(=C\c2ccc(O)c([N+](=O)[O-])c2)C(=O)N1c1ccccc1Cl	rCAG RNA binder 47.8 | rCAG binder conf 44.0 | dCAG dye counter 11.3
CC(NC(=O)CN1c2cccc3cccc(c23)S1(=O)=O)c1ccc(S(N)(=O)=O)cc1 (centres undefined)	rCAG RNA binder 40 (no result: TLR4 MyD88 comp) | rCAG binder conf inactive | dCAG dye counter 10
CCCN(CC(=O)Nc1ccc(F)c(F)c1F)C(=O)CCc1nc2ccccc2c(=O)[nH]1	none (no result: TLR4 MyD88 comp)
CC1NS(=O)(=O)c2cc([N+](=O)[O-])ccc21 (centres undefined)	none (no result: TLR4 MyD88 comp, TLR9-MyD88 block)
COc1ccccc1N(CC(=O)N/N=C/c1ccc(C(=O)O)cc1)S(=O)(=O)c1ccc(C)cc1	none (no result: TLR4 MyD88 comp)
COc1cc(/C=C2\SC(=O)N(c3ccc(Cl)cc3)C2=O)cc([N+](=O)[O-])c1O	none
CCc1ccc(-c2csc3ncn(Cc4ccc(C(=O)O)cc4)c(=O)c23)cc1	rCAG RNA binder 35 | rCAG binder conf inactive | dCAG dye counter 7.7
COc1cc(/C=C2/C(=O)NN(c3cccc(Cl)c3)C2=O)cc(OC)c1O	rCAG RNA binder 50, PRMT1 FP inh 22 (no result: TLR4 MyD88 comp) | rCAG binder conf inactive | dCAG dye counter 6.8
